Source: PubChem BioAssay AID1117319 (Southern Research Institute, 2015)
Values joined by “and” are separate entries in the source; they are usually repeats but may differ in a detail not shown here. Equal values may be shown once. Hit rate of the full screen: of about 260,000 compounds, about 1,500 (0.58%) were called active. Another 5% or so got no clear call; they are omitted.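 The calls were made as follows: active = inhibition above a set limit at one or more doses, reproduced on every date tested; inconclusive = results disagree between test dates, or hit never tested in dose response; inactive = the rest.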 These entries were drawn from the full list. Results with a measured potency or affinity are listed apart.

What follows are molecules tested against Virion infectivity factor (Human immunodeficiency virus type 1 group M subtype B (isolate BH10)) + Virion infectivity factor (Human immunodeficiency virus type 1 group M subtype B (isolate BRU/LAI)) + Virion infectivity factor (Human immunodeficiency virus type 1 group M subtype B (isolate PCV12)) + Virion infectivity factor (Human immunodeficiency virus type 1 group M subtype B (isolate HXB2)) + DNA dC->dU-editing enzyme APOBEC-3G (Homo sapiens) (UniProt P69720+P69721+P69722+P69723+Q9HC16) (assay: inhibitors of Vif binding to APOBEC3G peptide, primary screen, biochemical, TR-FRET, GST-Vif 1-94, biotin-A3G peptide, dose response retest (AID 1117319;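 also: Vif residues 1-94 fused to GST binding biotinylated APOBEC3G peptide 110-148; 0% = full assay without inhibitor and 100% = GST in place of GST-Vif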)). Conditions: active compounds read high.

inhibition, inactive:
O=C(NCCC1=CCCCC1)c1ccc2c(=O)n3c(nc2c1)CCCCC3 -3.44%
Cc1cc(C)nc(N2CCCC(C(=O)NCc3ccc4c(c3)OCO4)C2)n1 (centres undefined) -5.32%
COc1cc(C)c(NC(=O)COc2cccc3c2OC(C)(C)C3)cc1OC -1.98%
Cc1cc2c(ccc3c2no[n+]3[O-])nn1 7.27%
[O-][n+]1onc2c3ccnnc3ccc21 0.24%
CCOc1ccc(CCNC(=O)c2cccc(S(=O)(=O)N3CCCCC3)c2)cc1OCC -3.3%
O=C(Cn1c(=S)[nH]c2ncccc2c1=O)NCCc1ccccc1 -0.88%
O=C(NCCCN1CCOCC1)c1ccc2c(=O)n(Cc3ccccc3)c(=S)[nH]c2c1 -10.2%
CCOC(=O)C1=C(O)c2ccccc2C(=O)/C1=C\c1ccc(CC)cc1 31.5%
CCOC(=O)C1=C(Cc2ccc(OC)cc2)C(=O)c2ccccc2C1=O 24.3%
CCN(CC)/C(=N\S(=O)(=O)c1ccc(F)cc1)c1ccccc1 3.32%
COCCNC(=S)N1CCCN(c2nc3cc(C)ccc3cc2C#N)CC1 3.12%
Cc1ccc(S(=O)(=O)N(Cc2ccccc2)c2ccccc2C(=O)NCc2cccnc2)cc1 1.8%
COc1ccc(NCc2n[nH]c(=O)c3ccccc23)cc1 4.49%
O=c1[nH]nc(CNc2ccc(C(F)(F)F)cc2)c2ccccc12 -3.84%
CC(NC(=O)COC(=O)c1cc(S(=O)(=O)N2CCOCC2)ccc1F)c1ccccc1 (centres undefined) 4.22%
Cc1ccc(S(=O)(=O)Nc2cccc(C(=O)N3CCC(C(N)=O)CC3)c2)cc1 -11.3%
O=C(CSc1nc2ccccc2c(=O)n1-c1ccccc1Cl)Nc1cccc(S(=O)(=O)N2CCOCC2)c1 12.8%
Cc1cc(C)nc(NS(=O)(=O)c2ccc(NC(=O)c3cc(=O)c4ccccc4o3)cc2)n1 -13.1%
Cc1ccc(C(=O)NC(=S)NNC(=O)COc2ccc([N+](=O)[O-])cc2)cc1 -1.27%
Cc1cc(/C=C2/NC(=O)N(c3ccccc3)C2=O)c(C)n1-c1cccnc1 5.85%
Cc1cc(C=C2C(=O)c3ccccc3C2=O)c(C)n1-c1cccc(C(=O)O)c1 24.6%
Cc1cccc(N2C(=O)CC(N3CCN(c4ccccc4)CC3)C2=O)c1 (centres undefined) 6.83%
Cc1ccc(N=C2NC(=O)CS2)cc1 32.9%
Cc1ccccc1N=C1NC(=O)CS1 -1.84%
CCOC(=O)C(NC(=O)c1cccc(Cl)c1)(Nc1sc2c(c1C(N)=O)CCC2)C(F)(F)F (centres undefined) 30.9%
Nc1nc2nc(-c3ccc(F)cc3)cc(C(F)(F)F)n2n1 12.1%
COc1ccc(NS(=O)(=O)c2cccc(C(=O)NNC(=O)c3ccccc3O)c2)cc1 9.79%
COc1ccc(NS(=O)(=O)c2cccc(C(=O)NNC(=O)c3cccc(NC(C)=O)c3)c2)cc1 2.28%
CCc1ccc(N(C(=O)CNC(=O)c2ccco2)C(C(=O)NCC2CCCO2)c2ccccc2)cc1 (centres undefined) 6.06%
O=C(CCNC(=O)c1ccccc1Cl)Nc1nc(-c2ccccc2Cl)cs1 15.5%
NC(=O)c1ccc(-n2nnnc2SCc2ccccc2)cc1 -2.97%
COC(=O)c1ccccc1-c1ccc(C=O)o1 -12.2%
COC(=O)c1ccccc1-c1ccc(/C=N/NC(N)=O)o1 -4.17%
COc1cc(/C=C(\C#N)c2ccccn2)cc(OC)c1O 7.21%
COc1cc(C(=O)Oc2cccc(C=O)c2)cc(OC)c1OC 8.54%
CCc1ccc(OCc2nnc(SCc3ccc(C(=O)O)cc3)o2)cc1 -1.45%
O=C(O)c1ccc(CSc2nnc(COc3ccccc3)o2)cc1 -5.6%
CSCCC(NC(=O)c1ccccc1Cl)C(=O)N1CCN(c2ccccn2)CC1 (centres undefined) -6.33%
COc1ccc(-c2noc(CCC(=O)N3CCN(c4cccc(C(F)(F)F)c4)CC3)n2)cc1 22.9% and -0.11%
CC(C)N(Cc1ccccc1)C(=O)COC(=O)C1CCN(c2ccc(C(F)(F)F)cn2)CC1 -3.12%
Oc1ccc2ccccc2c1Br 0.97%
O=C1C(=O)c2c(ccc3ccccc23)-c2ccccc21 -6.35%
CCCCCCCCC#Cc1nc(C)ccc1OC -3.1%
CCOC(=O)N1C2=NC(C(=O)OC)=C(C(=O)OC)[C@@H]3Nc4ccccc4[C@]23C[C@H]1C(=O)OC 4.32%
C[C@H]1CN([C@@H](C)CO)C(=O)CCCn2nncc2CO[C@@H]1CN(C)C(=O)NC1CCCCC1 1.5%
O=C(O)c1ccccc1C(=O)Nc1ccc(-n2nccc2C(F)(F)F)cc1 -1.72%
O=C(CNc1ccc(F)cc1)N/N=C1\CCCc2ccccc21 -0.54%
COC(=O)CSc1nc(N)nc(C)c1Cl -8.89%
CC1=C(C(=O)N2CCOCC2)C(c2ccc(O)cc2)NC(=S)N1 (centres undefined) 17.4%
c1ccc2c3c(cc(N4CCOCC4)c2c1)OC1(N2CCOCC2)CCCCC1O3 (centres undefined) -2.4%
COc1cc(OC)cc(C(=O)N[C@H](C(=O)Nc2cc(C)cc(C)c2)C(C)C)c1 -1.59%
COc1ccc(OC)c2[nH]c(=O)c(CCNC(=O)C(=O)c3c(C)[nH]c4ccccc34)cc12 2.37%
CC[n+]1cccc(-c2nc3ccccc3s2)c1 5.45%
COC(=O)CSc1nnc(CNC(=O)c2cccc(C)c2)n1-c1ccccc1OC 6.5%
CCOC(=O)CSc1nnc(CNC(=O)Cc2ccccc2)n1-c1ccccc1OC -6.46%
Cc1ccc(CNC(=O)C2CC2c2ccccc2)cc1 (centres undefined) -6.49%
CN(CC(=O)Nc1c(Cl)cccc1Cl)C(=O)Cc1ccsc1 -2.32%
Cc1cc(NC(=O)C2CC(c3ccc(F)cc3)=NO2)no1 (centres undefined) 0.56%
CCc1cc2cccc(C)c2nc1SCC(=O)Nc1nonc1C 32.8%
COc1cc(S(=O)(=O)N(Cc2ccccn2)Cc2ccco2)ccc1-n1cnnn1 -2.53%
COc1ccccc1CN(Cc1ccco1)S(=O)(=O)c1ccc(-n2cnnn2)c(OC)c1 0.86%
CN[C@H]1C[C@H]2c3[nH]c4ccccc4c3CCN2C(=O)[C@H]1[C@H](C)O -5.11%
O=[N+]([O-])c1cc(F)c(N2CCCCC2)cc1N1CCOCC1 8.86%
N#Cc1cc(N2CCCCC2)c([N+](=O)[O-])cc1C#N -2.18%
CCN(c1ccccc1)S(=O)(=O)c1ccc(Oc2ccccc2)c(N)c1 2.08%
COc1cccc(C2=NOC(C(=O)NCc3cccs3)C2)c1 (centres undefined) -3.08%
COc1ccc(C2=NOC(C(=O)NCc3cccs3)C2)cc1 (centres undefined) -3.82%
COc1cc(-n2c(C)nc3ncn(-c4ccccc4)c3c2=O)cc(OC)c1OC 2.62%
CC(=O)Nc1ccc(OCC(O)Cn2cccn2)cc1 (centres undefined) -6.52%
CCCN(CC(=O)Nc1ccccc1C)C(=O)C1CCN(C(=O)Nc2ccccc2)CC1 -0.04%
O=C(Oc1ccccc1)c1cccc(N2C(=O)CCC2=O)c1 -0.79%
N#Cc1c(Nc2cccc(F)c2)sc2c(O)cc(=O)[nH]c12 -5.54%
CCCNS(=O)(=O)c1ccc(CCC(=O)Nc2ccc3c(c2)OCO3)cc1 2.82%
CS(=O)(=O)N(CCc1ccccc1)CC(=O)Nc1ccc2c(c1)OCO2 13.8%
CS(=O)(=O)N(CC(=O)Nc1ccc2c(c1)OCCO2)Cc1ccccc1 24.5%
O=C(CCc1ccc(S(=O)(=O)NCCc2ccccc2)cc1)NCc1ccc2c(c1)OCO2 -2.37%
CC1(C)Cc2c(sc3nc(SCC(=O)N4CCOCC4)nc(N)c23)CO1 3.98%
CSc1nc(C)cc(OCC(=O)n2nc(C)cc2C)n1 1.86%
CC(=O)Nc1sc2c(c1C(c1ccccc1)N1CCOCC1)CCCC2 (centres undefined) 5.78%
CCOC(=O)c1ccc(NC(=O)C(=O)NCc2ccncc2)cc1 27%
O=[N+]([O-])c1c(NCCO)cc(N2CCC3(CC2)OCCO3)c2nonc12 -8.02%
CC(=O)OCCNc1cc(N2CCN(C)CC2)c2noc3c2c1C(=O)c1ccccc1-3 3.2%
CCOC(=O)c1coc(C(=O)OCC)c1C(=O)OCC -10.9%
COc1ccc(-c2csc(NC3=NCCCCC3)n2)cc1 -3.94%
O=C1NC(=S)N/C1=C\c1cccc([N+](=O)[O-])c1 0.47%
O=C1NC(=S)N/C1=C/c1cc([N+](=O)[O-])ccc1O 0.15%
O=C(/C=C\Nc1ccccn1)c1ccccc1 1.92%
O=C(/C=C\Nc1ccc2c(c1)OCO2)c1ccccn1 -6.96%
O=C(NCc1cccnc1)c1cc2nc(-c3cccs3)cc(C(F)(F)Cl)n2n1 -9.65%
Cn1c(CNc2ccccc2O)nc2ccccc21 17.5%
CCCn1c(CNc2ccc(Br)cc2)nc2ccccc21 -3.54%
COc1ccc(NCc2nc3ccccc3n2CCOc2ccc(C)cc2)cc1 8.44%
CCOc1ccc(NCc2nc3ccccc3n2CCOc2ccccc2)cc1 11.4%
